What all share (settings): mRNA level, 48 h; actives raise or lower the signal
Read-out in assay [1]: matrix metalloproteinase-3 (MMP3), MMP3 (gene 4314)
Description: LTEA_HepaRG_MMP3: Life Technologies and Expression Analysis (LTEA) Assay for matrix metalloproteinase-3 (MMP3) using HepaRG (AID 2283519). Put shortly:
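Differentiated human HepaRG cells, plated 48 h on collagen I, were exposed in duplicate for 48 h in serum-free induction medium to eight half-log concentrations up to 100 uM in 0.5% DMSO. MMP3 mRNA was quantified by TaqMan qRT-PCR, normalised to ACTB, GAPDH and POLR2A.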

Read-out in assay [2]: Nuclear factor NF-kappa-B p105 subunit (Homo sapiens) (UniProt P19838)
Description: LTEA_HepaRG_NFKB1: Life Technologies and Expression Analysis (LTEA) Assay for Nuclear Factor Kappa B Subunit 1 (NFKB1) using HepaRG (AID 2283521).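 For outcome: TaqMan qRT-PCR transcript normalised to ACTB GAPDH and POLR2A housekeeping genes.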 Put shortly: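 HepaRG, 48 h exposure; 8-pt half-log series from 100 uM in 0.5% DMSO; duplicates. Readout: NFKB1 mRNA by qRT-PCR (Fluidigm arrays), housekeeping-normalized. Gain/loss fit vs DMSO baseline.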

Read-out in assay [3]: Protein phosphatase 2A (PPP2R4), PTPA (gene 5524)
Description: LTEA_HepaRG_PPP2R4: Life Technologies and Expression Analysis (LTEA) Assay for Protein phosphatase 2A (PPP2R4) using HepaRG (AID 2283522). Put shortly:
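Gene-expression endpoint in HepaRG hepatic cells: 48 h treatment across eight half-log concentrations up to 100 uM in 0.5% DMSO. PPP2R4 mRNA by qRT-PCR, normalized to three endogenous control genes.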

Read-out in assay [4]: Phosphatase and tensin (PTEN), PTEN (gene 5728)
Briefly: LTEA_HepaRG_PTEN: Life Technologies and Expression Analysis (LTEA) Assay for Phosphatase and tensin (PTEN) using HepaRG (AID 2283523). In a few lines: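 Differentiated human HepaRG cells, plated 48 h then switched to serum-free induction medium, were exposed in duplicate for 48 h to eight half-log concentrations up to 100 uM in 0.5% DMSO. PTEN mRNA measured by TaqMan qRT-PCR, normalized to ACTB/GAPDH/POLR2A, bidirectional fit versus DMSO.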

Read-out in assay [5]: solute carrier (SLC22A1), SLC22A1 (gene 6580)
Briefly: LTEA_HepaRG_SLC22A1: Life Technologies and Expression Analysis (LTEA) Assay for solute carrier (SLC22A1) using HepaRG (AID 2283524). Put shortly:
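Human HepaRG cells were plated 48 h, switched to serum-free induction medium, then exposed in duplicate for 48 h to 8-point half-log series from 100 uM in 0.5% DMSO. SLC22A1 mRNA measured by qRT-PCR, normalized to ACTB/GAPDH/POLR2A, fitted bidirectionally versus DMSO.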

Read-out in assay [6]: Pyruvate Dehydrogenase Kinase 4 (PDK4), PDK4 (gene 5166)
Description: LTEA_HepaRG_PDK4: Life Technologies and Expression Analysis (LTEA) Assay for Pyruvate Dehydrogenase Kinase 4 (PDK4) using HepaRG (AID 2283525). Put shortly:
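Differentiated human HepaRG cells, pre-cultured 48 h, were exposed in duplicate for 48 h in serum-free induction medium to eight half-log concentrations up to 100 uM in 0.5% DMSO. PDK4 mRNA was quantified by qRT-PCR, normalized to ACTB, GAPDH and POLR2A, bidirectional fitting versus DMSO.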

Read-out in assay [7]: NAD(P)H dehydrogenase [quinone] 1 (NQO1), NQO1 (gene 1728)
Description: LTEA_HepaRG_NQO1: Life Technologies and Expression Analysis (LTEA) Assay for NAD(P)H dehydrogenase [quinone] 1 (NQO1) using HepaRG (AID 2283526). In a few lines:
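Human HepaRG hepatic cells received chemicals for 48 h in serum-free induction medium with 0.5% DMSO, up to 100 uM. Expression was assessed by TaqMan qRT-PCR against housekeeping controls and fitted bidirectionally against DMSO.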

Read-out in assay [8]: Nuclear factor erythroid 2-related factor 2 (Homo sapiens) (UniProt Q16236)
Description: LTEA_HepaRG_NFE2L2: Life Technologies and Expression Analysis (LTEA) Assay for Nuclear factor erythroid 2-related factor 2 (NFE2L2) Transcription Factor using HepaRG (AID 2283527).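 For outcome: TaqMan qRT-PCR transcript level normalised to ACTB GAPDH and POLR2A housekeeping genes.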 Put shortly:
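Differentiated human HepaRG cells in serum-free induction medium were exposed for 48 h to eight concentrations (top 100 uM, half-log dilutions, 0.5% DMSO), in duplicate. NFE2L2 mRNA was quantified by TaqMan qRT-PCR, normalized to ACTB, GAPDH and POLR2A, with bidirectional fitting versus DMSO.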

Read-out in assay [9]: succinate dehydrogenase complex iron sulfur subunit B (SDHB), SDHB (gene 6390)
Description: LTEA_HepaRG_SDHB: Life Technologies and Expression Analysis (LTEA) Assay for succinate dehydrogenase complex iron sulfur subunit B (SDHB) using HepaRG (AID 2283528). In a few lines:
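Readout is SDHB transcript level by qRT-PCR, normalised to three housekeeping genes and fitted bidirectionally against 0.5% DMSO vehicle. Human HepaRG cells were treated for 48 h at up to 100 uM.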

Read-out in assay [10]: Signal transducer and activator of transcription 3 (Homo sapiens) (UniProt P40763)
Description: LTEA_HepaRG_STAT3: Life Technologies and Expression Analysis (LTEA) Assay for Signal transducer and activator of transcription (STAT3) using HepaRG (AID 2283529). In a few lines: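 Differentiated human HepaRG cells in serum-free induction medium were exposed in duplicate for 48 h to eight half-log concentrations up to 100 uM in 0.5% DMSO. STAT3 mRNA was quantified by TaqMan qRT-PCR, normalized to ACTB, GAPDH and POLR2A, and fitted bidirectionally against DMSO.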

The values below come from PubChem BioAssay (EPA / NIEHS).

Structures are written as SMILES. Calls of active or inactive are those of the source. Rule for the calls: active = hit-call score of the fitted dose curve at least 0.9, where 1 is the maximum; inactive = score below 0.9.

Sequence of Nuclear factor NF-kappa-B p105 subunit (Homo sapiens) (P19838 whole entry, looked up): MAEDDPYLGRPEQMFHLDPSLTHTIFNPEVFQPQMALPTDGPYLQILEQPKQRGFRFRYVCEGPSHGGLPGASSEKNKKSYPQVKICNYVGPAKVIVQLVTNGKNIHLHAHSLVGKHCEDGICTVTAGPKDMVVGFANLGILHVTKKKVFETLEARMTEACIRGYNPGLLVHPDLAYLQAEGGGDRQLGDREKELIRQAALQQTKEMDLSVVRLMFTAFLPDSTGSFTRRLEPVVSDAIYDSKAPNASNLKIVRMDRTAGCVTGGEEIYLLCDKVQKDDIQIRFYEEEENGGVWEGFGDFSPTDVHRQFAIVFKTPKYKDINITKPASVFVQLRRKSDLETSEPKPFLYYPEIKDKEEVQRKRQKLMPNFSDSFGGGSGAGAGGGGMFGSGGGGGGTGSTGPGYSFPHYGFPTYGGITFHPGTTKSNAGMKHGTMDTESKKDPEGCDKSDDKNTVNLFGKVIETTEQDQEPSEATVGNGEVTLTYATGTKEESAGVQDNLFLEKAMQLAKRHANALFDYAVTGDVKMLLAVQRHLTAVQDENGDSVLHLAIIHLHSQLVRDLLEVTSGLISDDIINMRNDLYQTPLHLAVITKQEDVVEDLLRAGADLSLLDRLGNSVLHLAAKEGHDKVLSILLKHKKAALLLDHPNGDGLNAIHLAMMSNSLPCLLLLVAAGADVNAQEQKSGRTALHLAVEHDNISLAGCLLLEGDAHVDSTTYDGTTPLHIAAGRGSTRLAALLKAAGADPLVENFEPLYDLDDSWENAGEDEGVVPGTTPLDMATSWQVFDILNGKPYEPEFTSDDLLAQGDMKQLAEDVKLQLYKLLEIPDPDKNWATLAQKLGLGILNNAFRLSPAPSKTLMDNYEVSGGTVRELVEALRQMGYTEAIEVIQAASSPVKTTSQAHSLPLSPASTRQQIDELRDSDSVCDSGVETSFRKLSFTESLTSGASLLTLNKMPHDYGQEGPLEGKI
Sequence of Nuclear factor erythroid 2-related factor 2 (Homo sapiens) (Q16236 whole entry, looked up): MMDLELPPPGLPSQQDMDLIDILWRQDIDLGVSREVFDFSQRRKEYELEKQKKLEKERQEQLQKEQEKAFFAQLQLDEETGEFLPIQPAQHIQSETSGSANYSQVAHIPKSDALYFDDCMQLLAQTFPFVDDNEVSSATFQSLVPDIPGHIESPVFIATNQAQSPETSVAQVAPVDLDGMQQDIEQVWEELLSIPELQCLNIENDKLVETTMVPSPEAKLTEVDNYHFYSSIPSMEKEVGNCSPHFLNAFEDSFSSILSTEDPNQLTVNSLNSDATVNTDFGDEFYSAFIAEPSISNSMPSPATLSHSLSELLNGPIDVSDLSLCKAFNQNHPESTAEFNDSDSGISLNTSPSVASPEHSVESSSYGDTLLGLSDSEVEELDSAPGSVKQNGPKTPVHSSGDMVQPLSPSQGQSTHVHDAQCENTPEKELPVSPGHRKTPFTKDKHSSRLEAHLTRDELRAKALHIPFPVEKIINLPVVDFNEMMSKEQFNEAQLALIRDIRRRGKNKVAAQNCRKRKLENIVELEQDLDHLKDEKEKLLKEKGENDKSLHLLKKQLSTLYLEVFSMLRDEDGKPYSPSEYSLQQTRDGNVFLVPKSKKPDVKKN
Sequence of Signal transducer and activator of transcription 3 (Homo sapiens) (P40763 whole entry, looked up): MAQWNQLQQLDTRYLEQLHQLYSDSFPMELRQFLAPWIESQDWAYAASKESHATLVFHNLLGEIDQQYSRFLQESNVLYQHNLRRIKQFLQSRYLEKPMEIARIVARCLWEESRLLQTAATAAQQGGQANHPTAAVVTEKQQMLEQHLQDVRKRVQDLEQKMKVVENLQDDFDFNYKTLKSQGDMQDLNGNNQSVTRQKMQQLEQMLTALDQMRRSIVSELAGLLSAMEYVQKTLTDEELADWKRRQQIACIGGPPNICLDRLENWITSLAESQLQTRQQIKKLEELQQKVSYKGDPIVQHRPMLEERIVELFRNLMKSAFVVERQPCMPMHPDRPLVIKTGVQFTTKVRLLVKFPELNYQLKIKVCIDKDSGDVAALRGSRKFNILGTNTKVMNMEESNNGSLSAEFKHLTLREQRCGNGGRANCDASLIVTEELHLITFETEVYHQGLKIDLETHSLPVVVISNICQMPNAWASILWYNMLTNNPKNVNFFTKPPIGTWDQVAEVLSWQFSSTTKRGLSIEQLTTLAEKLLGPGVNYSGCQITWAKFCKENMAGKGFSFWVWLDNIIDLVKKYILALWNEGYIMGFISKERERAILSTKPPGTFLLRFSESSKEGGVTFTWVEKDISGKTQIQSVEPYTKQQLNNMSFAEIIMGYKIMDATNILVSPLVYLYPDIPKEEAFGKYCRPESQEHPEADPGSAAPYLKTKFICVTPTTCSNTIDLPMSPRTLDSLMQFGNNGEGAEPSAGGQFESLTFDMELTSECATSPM

Regarding `CCC(C)(C)c1ccc(O)c(C(C)(C)CC)c1`, the result in [1], in assay [2], in assay [3], in assay [4], in assay [5] and in assay [6] was inactive. The outcome in [7], in assay [8], in assay [9] and in assay [10] was inactive.
As for `CC(C)(C)c1cc(O)ccc1O`, the compound was called inactive in [1], in assay [2], in [3], in assay [4], in assay [5] and in assay [6]. The compound was called inactive in assay [7], in assay [8], in assay [9] and in assay [10].
Take `CC(C)(OO)c1ccccc1`: the result in assay [1], in [2], in assay [3], in assay [4], in assay [5] and in assay [6] was inactive. The call in assay [7], in assay [8], in assay [9] and in assay [10] was inactive.
Take `CCOP(=S)(OCC)Oc1nc(Cl)c(Cl)cc1Cl`: the compound was classed as inactive in assay [1], in assay [2], in assay [3], in [4], in assay [5] and in assay [6]. For the same compound, the compound was called inactive in [7], in assay [8], in assay [9] and in assay [10].
As usually defined, the AC50 is the concentration giving half of the maximal activity seen. Take `C=C(C)C(=O)[O][Sn]([CH2]CCC)([CH2]CCC)[CH2]CCC`: the outcome in [1], in [3] and in [10] was inactive. Moreover, the AC50 is 94.9 µM (active) in assay [2]; 15.8 µM (active) in [4]; 2.7 µM (active) in assay [5]; 1.18 µM (active) in [6]; 9.2 µM (active) in assay [7]; 61.3 µM (active) in assay [8]. The AC50 in assay [9] is 94.1 µM (active).
Take `NC(=O)O`: the outcome in [1], in assay [2], in assay [3], in assay [4], in [5] and in assay [6] was inactive. Further, the compound was called inactive in assay [7], in [8], in assay [9] and in [10].
Take `CC(C)(c1ccccc1)c1ccc(O)c(C(C)(C)c2ccccc2)c1`: the compound was called inactive in assay [1], in assay [2], in [3], in assay [4], in assay [6] and in [7]. Besides, the result in assay [9] and in assay [10] was inactive. Further, the AC50 is 65.4 µM (active) in assay [5] and 50 µM (active) in [8].
Regarding `O=c1[nH]c(=O)[nH]c(=O)[nH]1`, the compound was called inactive in assay [1], in [2], in assay [3], in assay [4], in assay [5] and in assay [6]. The call in assay [7], in [8], in [9] and in assay [10] was inactive.
With `CC(C)(C)CC(C)(C)c1ccc(O)cc1`, the result in [1], in [2], in assay [3], in assay [4], in [5] and in [6] was inactive. Further, the compound was classed as inactive in assay [7], in assay [8], in assay [9] and in [10].
Turning to `Cn1sc(Cl)cc1=O`, the compound was called inactive in [1], in assay [2], in [3], in assay [4], in assay [5] and in assay [6]. The compound was classed as inactive in assay [7], in assay [8], in assay [9] and in [10].
With `C=CC(=O)OCCCCCC(C)C`, the compound was classed as inactive in assay [1], in [2], in [3], in assay [4], in [5] and in [6]. Also, the compound was classed as inactive in assay [7], in assay [8], in assay [9] and in assay [10].
As for `C[C@@H]1C[C@@H]([C@H](O)CC2CC(=O)NC(=O)C2)C(=O)[C@@H](C)C1`, the AC50 in assay [1] is 83.3 µM (active); in [2], 17.6 µM (active); in assay [3], 0.636 µM (active); in assay [4] it was 87.6 µM (active); in [5], 8.29 µM (active); in assay [6], 31.9 µM (active). For the same compound, the concentration at half-maximal activity (AC50) in assay [7] was 29.3 µM (active); in assay [8], 30.3 µM (active); in assay [9], 50 µM (active); in assay [10] it was 15.6 µM (active).
With `CC12CC1(C)C(=O)N(c1cc(Cl)cc(Cl)c1)C2=O` (stereo not given), the compound was classed as inactive in assay [1], in [2], in [3], in assay [4], in assay [7] and in assay [8]. Further, the compound was classed as inactive in assay [9] and in assay [10]. Further, the AC50 was 11.2 µM (active) in assay [5] and 16.2 µM (active) in assay [6].
With `O=C1C2(Cl)C3(Cl)C4(Cl)C(Cl)(Cl)C5(Cl)C3(Cl)C1(Cl)C5(Cl)C24Cl` (stereo not given), the compound was classed as inactive in assay [1], in assay [2], in assay [4] and in [7]. The AC50 in assay [3] was 15.8 µM (active); in [5], 19.3 µM (active); in assay [6] it was 92.7 µM (active); in assay [8] it was 92.1 µM (active); in assay [9], 91.6 µM (active); in assay [10] it was 93.1 µM (active).
`Cc1ccccc1N`: the compound was called inactive in [1], in [2], in assay [3], in [4], in assay [5] and in assay [6]. Moreover, the compound was classed as inactive in assay [7], in assay [8], in [9] and in [10].
